Bioassay records: PubChem BioAssay, National Center for Advancing Translational Sciences (NCATS)
Compounds with a hit are over-represented: about 6.9% of the library has one in this group of screens.
SW480 rereplic = DNA re-replication induction in SW480 cells; SW480 DNA re-replication, Hoechst DNA content imaging, 48 h; Potency, µM (titrated, usually from 46.1 µM), actives largely listed as activators; hit rate 1.8% among 340,000; AID 624297; further: nearly all actives have a fitted effect of over 55% in size
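Image-based read-out: total Hoechst fluorescence of nuclei (405 nm excitation, 500-530 nm emission), with hits raising the fraction of high-intensity nuclei. SW480 colon cells incubated 48 hr with compounds at 37 C.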
IL-1B inflam inh = inflammasome signaling inhibition, IL-1 beta readout; hit rate 4.7% among 360,000; THP-1 LPS/ATP IL-1B secretion, AlphaLISA, 16 h; stronger effect = lower value; activity change, % at 57.5 µM; in the data active means activity change below about -50%; inconclusive means mostly about -30% to -49%
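THP-1 cells pretreated 1 hr with compounds (up to 57.5 uM final), then stimulated with LPS (250 ng/mL final) plus ATP (1.25 mM final); secreted IL-1B measured by AlphaLISA after 16 hr, decreased signal indicating inhibition.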
Vif-A3G inh = Vif-A3G binding inhibition. Q9HC16. HeLa A3G-eYFP + Vif (tagged APOBEC3G with the HIV-1 protein that degrades it), YFP fluorescence, overnight. Potency, µM (titrated, usually from 46.1 µM), hits mostly inhibitors. hit rate 0.076% among 410,000. AID 602310; further: nearly all actives have a fitted effect of over 60% in size
Target sequence (Q9HC16 whole entry, looked up): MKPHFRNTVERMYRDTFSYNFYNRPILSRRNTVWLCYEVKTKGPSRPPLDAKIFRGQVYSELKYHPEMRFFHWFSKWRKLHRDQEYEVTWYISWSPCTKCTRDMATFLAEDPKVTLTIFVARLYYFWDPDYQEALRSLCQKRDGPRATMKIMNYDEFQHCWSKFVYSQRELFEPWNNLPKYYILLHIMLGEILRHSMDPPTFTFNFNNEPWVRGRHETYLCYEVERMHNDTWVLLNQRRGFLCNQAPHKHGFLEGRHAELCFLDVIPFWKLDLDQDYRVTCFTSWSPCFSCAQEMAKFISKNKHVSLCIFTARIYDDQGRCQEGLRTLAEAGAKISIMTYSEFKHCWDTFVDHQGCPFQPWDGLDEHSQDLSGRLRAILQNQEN
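HeLa cells stably expressing Vif and C-terminally eYFP-tagged A3G, seeded overnight at 37 deg C, then exposed to compound by pintool overnight at 37 deg C. Rise in yellow fluorescence (Ex 488/Em 500-530, Acumen) marks blocked Vif-driven A3G degradation.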
MCF10A rerep = DNA re-replication induction in MCF 10a cells; hit rate 2.9% among 350,000; Potency, µM (titrated, usually from 46.1 µM), actives largely listed as activators; AID 624296; MCF 10A DNA re-replication, Hoechst nuclear intensity, 48 h; further: nearly all actives have a fitted effect of over 50% in size
Vif-A3F inh = blocks the Vif interaction with APOBEC3F | HeLa A3F-eYFP + Vif (tagged APOBEC3F with the HIV-1 protein that degrades it), YFP fluorescence increase | Potency, µM (series often up to 46.1 µM) | hit rate 0.2% among 390,000; further: nearly all actives have a fitted effect of over 65% in size
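Fluorescence increase (Ex 488/Em 500-530) after overnight compound treatment at 37 deg C flags inhibition of Vif-driven A3F-eYFP loss in stable HeLa A3F-eYFP/Vif cells seeded overnight beforehand.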
Giardia killer = kills Giardia lamblia; AID 540267; Giardia lamblia trophozoite viability; hit rate 0.15% among 340,000; activity change, % at 7.66 µM, hits read low; in the data active means activity change below about -80%; inconclusive means between about -30% and that limit;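 further: parasites exposed to compound for two days anaerobically before the ATP read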
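Giardia trophozoites, 100 cells per well, were exposed to compounds for 48 hrs at 37 deg C under anaerobic conditions; viability was then read as ATP content by bioluminescence after 15-30 min at room temperature.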
Large screens that a line does not name were inactive. Unless noted, the call rests on the fitted dose curve; in most records, active means well fitted curve in the direction sought with a large enough effect; inconclusive means small, poorly fitted or top-dose-only effect, or another doubt; inactive means no such curve, though single readings can be large; an effect the other way counts as inactive or inconclusive.

c1ccc(Nc2nc(N3CCCCC3)nc(N3CCNCC3)n2)cc1	IL-1B inflam inh -65.3
CCOC(=O)C(CC)Sc1ccc2nnc(-c3ccc(F)cc3)n2n1 (configuration not stated)	none (no result: SW480 rereplic, IL-1B inflam inh, MCF10A rerep, Vif-A3F inh)
Cc1ccc(-c2nn(-c3ccccc3)cc2CNCc2ccccc2)cc1	IL-1B inflam inh -80, MCF10A rerep inconclusive
Oc1ccc(Nc2nc(-c3ccc(Cl)cc3)nc3ccccc23)cc1	none (no result: SW480 rereplic, IL-1B inflam inh, MCF10A rerep, Vif-A3F inh)
CC(C)C(=O)Nc1ccc2nc(SCC(=O)N3CCCC3)sc2c1	none (no result: SW480 rereplic, IL-1B inflam inh, MCF10A rerep, Giardia killer)
CC(C)c1ccc(OCC(=O)Nc2cc(-c3ccccc3)no2)cc1	none (no result: SW480 rereplic, IL-1B inflam inh, MCF10A rerep, Giardia killer)
Cc1cc(NC(=O)c2ccc3nc(-c4ccccc4)c(-c4ccccc4)nc3c2)no1	SW480 rereplic inconclusive, MCF10A rerep 9.2µM
Nc1ccc(C(=O)n2c3ccccc3c3ccccc32)cc1	SW480 rereplic 3.3µM, Vif-A3G inh inconclusive, MCF10A rerep inconclusive
Cc1nnsc1C(=O)Nc1ccc(Cl)cc1	none
Cc1cc(F)ccc1NC(=O)Cn1cc(S(=O)(=O)NC(C)C)c(S(=O)(=O)NC(C)C)c1	none (no result: SW480 rereplic, IL-1B inflam inh, MCF10A rerep, Giardia killer)
Cc1ccc(-c2nc(C(=O)NCC3CCCO3)cc3c2[nH]c2ccccc23)cc1 (configuration not stated)	SW480 rereplic inconclusive, IL-1B inflam inh -60
Cc1ccc(-c2nn(C)c(=O)c3ccccc23)cc1S(=O)(=O)NCCN1CCOCC1	none
CC(=O)c1ccc(NC(=O)CCc2c(C)nc3c(c2C)c(=O)n(C)c(=O)n3C)cc1	none (no result: SW480 rereplic, IL-1B inflam inh, MCF10A rerep, Giardia killer)
O=C(C1CCCCC1)N(Cc1cccnc1)c1nc2c(F)cc(F)cc2s1	none (no result: SW480 rereplic, IL-1B inflam inh, MCF10A rerep, Giardia killer)
O=c1c(-c2ccc([N+](=O)[O-])cc2)coc2c(O)c(O)ccc12	SW480 rereplic 13µM
O=C1CC(N2CCSCC2)C(=O)N1c1cccc(Cl)c1 (configuration not stated)	SW480 rereplic inconclusive, MCF10A rerep 0.82µM
Cc1nc2c(OCCC3CCCCC3)cccn2c1N(C)C(=O)CCC1CCCC1	IL-1B inflam inh -53.0 (no result: SW480 rereplic, MCF10A rerep, Vif-A3F inh, Giardia killer)
COc1c2ccoc2c(OC(C)=O)c2oc(C)cc(=O)c12	SW480 rereplic inconclusive, IL-1B inflam inh -50.7, MCF10A rerep inconclusive
O=C(CN1CCOCC1)Nc1cccc(C(=O)Nc2cccc(C(F)(F)F)c2)c1	none (no result: Vif-A3F inh)
COc1ccc(S(=O)(=O)Nc2cc(Cl)ccc2OC)cc1	SW480 rereplic 2.9µM, Vif-A3G inh inconclusive, MCF10A rerep 3.3µM
Cc1ccc(C)c(Cn2c(=O)n(CCCC(=O)NCc3ccco3)c(=O)c3sccc32)c1	SW480 rereplic inconclusive, Vif-A3G inh inconclusive, MCF10A rerep 13µM
CCN(Cc1ccc(OC)cc1)c1ccc(-c2nc(-c3ccncc3)no2)cc1[N+](=O)[O-]	none (no result: SW480 rereplic, IL-1B inflam inh, MCF10A rerep, Giardia killer)
CN(C)CC(O)COc1cccc(OCC(O)CN(C)C)c1 (configuration not stated)	none
CC(C)CC(=O)NC(=S)Nc1ccc(N2CCN(C(=O)c3cccs3)CC2)cc1	IL-1B inflam inh -58
CCCCN(CCCC)C(=O)c1c[nH]c2ccc(S(=O)(=O)Nc3cccc(Cl)c3C)cc2c1=O	none (no result: SW480 rereplic, IL-1B inflam inh, MCF10A rerep, Giardia killer)
COc1ccc(-n2c(SCC(=O)Nc3cccc(S(N)(=O)=O)c3)nc3ccccc3c2=O)cc1OC	IL-1B inflam inh -81.2
C[C@]12CC[C@@H]3c4ccc(O)cc4CC[C@H]3[C@@H]1C[C@H](O)C2O (some centres not stated)	none (no result: IL-1B inflam inh, Vif-A3G inh, Vif-A3F inh, Giardia killer)
OC(COc1ccccc1)CN1CCN(CC(O)COc2ccccc2)CC1 (configuration not stated)	MCF10A rerep inconclusive
Cc1ccc(-c2[nH]nc(N)c2N=Nc2cccc(Cl)c2C)cc1	SW480 rereplic inconclusive, IL-1B inflam inh -76, MCF10A rerep 21µM
O=S(=O)(c1ccc(OC(F)(F)F)cc1)N1CCN(c2nc(-c3ccccc3)nc3ccccc23)CC1	none (no result: SW480 rereplic, IL-1B inflam inh, MCF10A rerep, Vif-A3F inh)
O=C(c1ccccc1Br)N1CCN(Cc2ccc3c(c2)OCO3)CC1	IL-1B inflam inh inconclusive
COc1ccc(Nc2cc(C(=O)NCCCN(C)Cc3ccccc3)c3ccccc3n2)cc1OC	none (no result: SW480 rereplic, IL-1B inflam inh, MCF10A rerep, Giardia killer)
COc1ccc(Cl)cc1NC(=O)c1nn(-c2ccc(C)cc2)c(=O)n(C)c1=O	none (no result: SW480 rereplic, IL-1B inflam inh, MCF10A rerep, Giardia killer)
O=C(NCc1ccc(F)cc1)c1ccc2c(c1)nnn2C1CCCC1	none (no result: SW480 rereplic, IL-1B inflam inh, MCF10A rerep, Giardia killer)
Cc1cc(C)c(C)c(S(=O)(=O)N2CCNCC2)c1C	none
C/C(=N\NC(=O)c1c([N+](=O)[O-])c(C)nn1C)c1ccc(NC(=O)c2ccc(C)o2)cc1	SW480 rereplic inconclusive
C=CCN1C(=O)NC(c2ccccc2)(C(F)(F)F)S/C1=C(\C#N)c1nnc(N2CCOCC2)n1-c1ccccc1 (configuration not stated)	IL-1B inflam inh inconclusive, MCF10A rerep 21µM
Cc1noc(/C=C/N(C)C)c1S(=O)(=O)N1CCN(c2ccccc2)CC1	MCF10A rerep inconclusive
CCOc1ccccc1CNC(=O)CCn1ccc2cc(S(=O)(=O)N3CCC(C)CC3)ccc21	none (no result: SW480 rereplic, IL-1B inflam inh, MCF10A rerep, Giardia killer)
Nc1nc(SCc2ccccc2[N+](=O)[O-])c2ncn(Cc3ccccc3)c2n1	SW480 rereplic inconclusive
COc1ccc(-c2nn(-c3ccccc3)cc2C(=O)N/N=C/c2ccc([N+](=O)[O-])o2)cc1	SW480 rereplic inconclusive, MCF10A rerep inconclusive, Vif-A3F inh inconclusive, Giardia killer -86.0
COCCCNC(=S)Nc1ccc2nc3n(c(=O)c2c1)CCCCC3	none
COCC1CCN(C(=O)c2cc(COc3ccc4c(c3)CCCC4)on2)C1 (configuration not stated)	IL-1B inflam inh -62
CCc1oc2ccccc2c1C(=O)c1cc(I)c(O)c(I)c1	MCF10A rerep 3.76µM (no result: IL-1B inflam inh, Vif-A3G inh, Vif-A3F inh, Giardia killer)
COc1cccc(C(c2c(N)[nH]c(=S)[nH]c2=O)c2c(N)[nH]c(=S)[nH]c2=O)c1	SW480 rereplic 5.2µM
COc1ccc(C(C#N)N2CCC(c3ccccc3)=N2)cc1OC (configuration not stated)	SW480 rereplic inconclusive, IL-1B inflam inh -51, MCF10A rerep inconclusive
CC(=O)c1ccc(OCc2cc(C(=O)N(C)C3CCOC3)no2)cc1 (configuration not stated)	none
O=C(COc1cccnc1[N+](=O)[O-])Nc1cccc2ccccc12	Giardia killer inconclusive
S=C(NC1CCCCC1)N(CCc1ccccc1)CCc1ccccc1	MCF10A rerep inconclusive, Vif-A3F inh 7.08µM
Cn1ncc(N=Cc2ccccc2)c1C(=O)Nc1cccc(Cl)c1	SW480 rereplic inconclusive, MCF10A rerep 18µM
